Screening results as filed in PubChem BioAssay.
TGFb SMAD3 inh – TGF-b pathway inhibition | HepG2 CAGA-GFP TGF-b/SMAD3 reporter, GFP fluorescence, 18 h; TGF-beta stimulated, 500 pg/mL final | Potency, µM (series often up to 46.1 µM), usual class: inhibitors | hit rate 1.2% among 410,000 | AID 588855; further: nearly all actives have a fitted effect of over 65% in size
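HEPG2 CAGA-GFP cells (1000/well, DMEM with 1% FBS) were pre-incubated 2 h at 37 degrees C, given compound by pin tool, then stimulated with TGF-beta at 500 pg/mL final for 18 h before per-cell GFP fluorescence imaging.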
RORg inh – inhibitors of mouse ROR gamma transcriptional activity; Potency, µM (titrated, usually from 53.6 µM), usual class: inhibitors; Drosophila S2 Gal4-RORgamma UAS-luciferase reporter, 20 h; hit rate 5.4% among 310,000; further: nearly all actives have a fitted effect of over 60% in size
Target sequence (P51450 whole entry, looked up, the tested form may be a part): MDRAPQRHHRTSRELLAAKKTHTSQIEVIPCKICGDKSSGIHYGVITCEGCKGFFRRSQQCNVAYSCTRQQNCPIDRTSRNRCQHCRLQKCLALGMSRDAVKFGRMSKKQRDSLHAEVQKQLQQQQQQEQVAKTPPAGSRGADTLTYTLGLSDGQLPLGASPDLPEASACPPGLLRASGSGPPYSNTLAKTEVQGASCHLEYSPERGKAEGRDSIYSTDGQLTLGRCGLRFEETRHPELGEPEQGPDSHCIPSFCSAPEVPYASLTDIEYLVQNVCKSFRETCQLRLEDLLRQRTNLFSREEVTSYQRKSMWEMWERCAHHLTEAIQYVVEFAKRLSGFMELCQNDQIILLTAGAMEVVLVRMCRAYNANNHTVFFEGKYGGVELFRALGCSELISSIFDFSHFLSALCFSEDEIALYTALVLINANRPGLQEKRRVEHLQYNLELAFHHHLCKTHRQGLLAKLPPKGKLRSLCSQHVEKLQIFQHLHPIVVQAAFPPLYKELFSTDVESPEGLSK
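Stably transfected Drosophila Schneider cells are the test system, with ROR gamma fused to Gal4 and luciferase under UAS control; luminescence is read after 20 hr of 700 uM copper sulfate induction at ambient temperature.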
Gal4-VP16 FLuc – counter-screen for ROR gamma inhibitors: Gal4-VP16 reporter; Drosophila S2 Gal4-VP16 UAS-luciferase, luminescence, 20 h; Potency, µM (series often up to 53.6 µM), most hits filed as inhibitors; hit rate 3.5% among 310,000; AID 2546;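 further: Gal4-VP16 expression switched on by copper sulfate through the metallothionein promoter; nearly all actives have a fitted effect of over 50% in size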
S2 tox – cell viability loss in ATXN counter-screen | S2 cells (HEK-293 line with an ATXN2-luciferase reporter) viability, CellTiter-Fluor protease fluorescence, 24 h | Potency, µM (doses to about 56.7 µM), hits mostly cytotoxic | hit rate 0.49% among 400,000 | AID 651635; further: nearly all actives have a fitted effect of over 40% in size
HepG2 tox – HepG2 cytotoxicity, counter-screen for TGF-b inhibitors | HepG2 CAGA-GFP viability, ATP luminescence, 18 h | Potency, µM (highest dose often 46.1 µM), hits mostly cytotoxic | hit rate 0.76% among 410,000 | AID 588856
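HepG2 CAGA-GFP cells (1000/well, DMEM with 1% FBS) received compound, then TGF-beta at 500 pg/mL final, and were incubated 18 hours at 37 degrees C. Viability was read by CellTiter-Glo luminescence. Media-only wells were set as complete cell-killing and DMSO as no toxicity.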
ATXN2 expr inh – inhibitors of ATXN2 expression; HEK-293 ATXN2-luciferase reporter, luminescence, 24 h; Potency, µM (highest dose often 57 µM), most hits filed as inhibitors; hit rate 0.72% among 360,000; AID 1745845; further: nearly all actives have a fitted effect of over 55% in size
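ATXN2-luciferase reporter cells (luciferase flanked by upstream and downstream ATXN2 gene portions) were treated 24 h at 37 °C with compounds at up to 57 uM. SteadyGlo luminescence gave expression; GF-AFC fluorescence gave viability.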
Of the large screens only hits and unclear results are named; the others gave an inactive call. Shown are actives, neighbours in structure and some others; about 6.3% of the full set was active somewhere. The call rests on the fitted dose curve; in most records, active means well fitted curve in the direction sought with a large enough effect; inconclusive means small, poorly fitted or top-dose-only effect, or another doubt; inactive means no such curve, though single readings can be large; an effect the other way counts as inactive or inconclusive.

Cc1onc(-c2ccccc2Cl)c1C(=O)NC(=S)Nc1ccc(C(C)C)cc1	RORg inh 1.8µM, Gal4-VP16 FLuc inconclusive (no result: ATXN2 expr inh)
OC1(c2ccc(Cl)c(C(F)(F)F)c2)CCN(CCCC(c2ccc(F)cc2)c2ccc(F)cc2)CC1	RORg inh 13µM, Gal4-VP16 FLuc 10µM, S2 tox 18µM, ATXN2 expr inh 16µM (no result: TGFb SMAD3 inh, HepG2 tox)
CC(=O)N1CCC(C(=O)N2CCN(S(=O)(=O)c3ccc(Cl)s3)CC2)CC1	HepG2 tox 14.1µM (no result: RORg inh, Gal4-VP16 FLuc)
COc1ccc(NC(=O)c2ccc3c(c2)N(Cc2cccc(Cl)c2)C(=O)c2ccccc2S3(=O)=O)cc1Cl	none (no result: RORg inh, Gal4-VP16 FLuc)
C/C(=N\NC(=O)c1nc2ccccn2c1C)c1cc2ccccc2o1	RORg inh 12.6µM, Gal4-VP16 FLuc inconclusive (no result: S2 tox)
O=C(N/N=C/c1ccco1)c1cc(-c2ccc(Cl)s2)[nH]n1	none
Cc1ccc(C)c(OCCn2c(-c3ccc(Cl)cc3)nc3ccccc3c2=O)c1C	none (no result: RORg inh, Gal4-VP16 FLuc)
CC(C)(C)OC(=O)N1CCC(c2c(C(=O)N3CCN(C(=O)c4ccco4)CC3)cnn2-c2ccc(Cl)cc2)CC1	none (no result: RORg inh, Gal4-VP16 FLuc, S2 tox, ATXN2 expr inh)
C/C(=C\C(=O)c1cccnc1)Nc1ccc(O)cc1	RORg inh 13µM, Gal4-VP16 FLuc inconclusive
COCC(=O)Nc1nc(-c2ccccc2)c(C)s1	none
CN(Cc1cn(-c2ccccc2)nc1-c1ccc2c(c1)OCO2)Cc1nccn1C	RORg inh 11.2µM, Gal4-VP16 FLuc 11.2µM, S2 tox inconclusive (no result: ATXN2 expr inh)
COC(=O)c1ccc2nc(-c3cccc(Br)c3)c(Cc3ccccc3)n2c1	none (no result: TGFb SMAD3 inh, RORg inh, Gal4-VP16 FLuc, HepG2 tox)
CCc1nc2c(OCc3cccc(Cl)c3)cccn2c1N(C)C(=O)c1ccco1	S2 tox inconclusive (no result: RORg inh, Gal4-VP16 FLuc)
CCOC(=O)c1sc2ncnc(NCc3ccco3)c2c1C	RORg inh 7.9µM, Gal4-VP16 FLuc 11µM
CC(C)(C(=O)NCC(F)(F)C(F)(F)F)C(=O)N[C@@H]1C(=O)Nc2ccccc2-c2ccccc21	none (no result: TGFb SMAD3 inh, RORg inh, Gal4-VP16 FLuc, S2 tox, HepG2 tox)
Cc1cc(NC(=S)NC(=O)CC(C)C)ccc1Br	TGFb SMAD3 inh inconclusive, RORg inh 2.8µM, Gal4-VP16 FLuc inconclusive
O=C(Nc1ccc2c(c1)CCCN2C(=O)c1ccco1)c1cc([N+](=O)[O-])ccc1Cl	none (no result: RORg inh, Gal4-VP16 FLuc)
COc1ccc([C@]23Cc4cc(OC)c(OC)cc4C(O2)c2c(c4ccccc4oc2=O)O3)cc1	none (no result: TGFb SMAD3 inh, S2 tox, HepG2 tox, ATXN2 expr inh)
Cc1ccc(NC(=S)NC(=O)c2cncc(Br)c2)c(C)c1	none (no result: RORg inh, Gal4-VP16 FLuc, ATXN2 expr inh)
Cc1ccccc1C(=O)NCCc1csc(-c2ccc(C(F)(F)F)cc2)n1	none (no result: RORg inh, Gal4-VP16 FLuc, S2 tox, ATXN2 expr inh)
Cc1ccc(Cl)cc1N	none (no result: TGFb SMAD3 inh, S2 tox, HepG2 tox, ATXN2 expr inh)
O=C(NCc1ccco1)Nc1cccc(-c2ccccc2)c1	none (no result: RORg inh, Gal4-VP16 FLuc)
COc1ccc(Oc2ncc3ncc(=O)n(C4CC4)c3n2)cc1	none (no result: TGFb SMAD3 inh, S2 tox, HepG2 tox, ATXN2 expr inh)
N=C1SCC(=O)N1c1nc(-c2ccccc2)cs1	RORg inh 8.9µM, S2 tox inconclusive
C=C(C)C(=O)OCC(O)CO (configuration not stated)	none (no result: TGFb SMAD3 inh, RORg inh, Gal4-VP16 FLuc, HepG2 tox)
CC(C)CNc1nc(=S)nc(N(C)C)[nH]1	RORg inh 1.8µM, Gal4-VP16 FLuc 4.5µM
C/C(CC(=O)c1ccccc1)=N\NC(=O)CC#N	RORg inh 3.98µM, Gal4-VP16 FLuc inconclusive
CN(Cc1ccccc1)C(=O)c1ccc(Nc2nc(C(N)COCc3ccccc3)cs2)nc1 (configuration not stated)	TGFb SMAD3 inh inconclusive, S2 tox inconclusive, ATXN2 expr inh inconclusive (no result: RORg inh, Gal4-VP16 FLuc)
Cc1cc(C(F)(F)F)nn1Cc1n[nH]c(=S)n1-c1ccc(F)cc1	RORg inh inconclusive
Cc1ccc(Cn2c(C3CCCN3c3nc(-c4ccc(F)cc4)cs3)nc3cc(Cl)c(Cl)cc32)cc1 (configuration not stated)	none (no result: RORg inh, Gal4-VP16 FLuc)
COc1ccccc1CNC(=O)CN1C(=O)CCc2cc(S(=O)(=O)N3CCCCC3)ccc21	none (no result: RORg inh, Gal4-VP16 FLuc)
COc1ccc(/C=C/C(=O)NC(=S)NNC(=O)c2cnccn2)cc1	S2 tox inconclusive, ATXN2 expr inh 14µM
CCN(CC)CCNc1ccc(C)c2sc3ccc(O)cc3c(=O)c12	TGFb SMAD3 inh inconclusive, HepG2 tox 14µM, ATXN2 expr inh inconclusive (no result: RORg inh, Gal4-VP16 FLuc, S2 tox)
CSC1(SC2=NCCN2)SC2(NCCN2)S1	TGFb SMAD3 inh 13µM, S2 tox inconclusive, ATXN2 expr inh inconclusive (no result: RORg inh, Gal4-VP16 FLuc)
COc1ccc(NC(=S)NC(=O)c2cncc(Br)c2)c(OC)c1	RORg inh 2.5µM, Gal4-VP16 FLuc inconclusive
CC1=NN(C(=O)c2ccc(Cn3nc(C)cc3C)o2)C(O)(C(F)(F)F)C1 (configuration not stated)	RORg inh 6.31µM, Gal4-VP16 FLuc 5.62µM
CCOc1ccc(NS(=O)(=O)c2ccc(-c3cc(C)no3)s2)cc1	none (no result: RORg inh, Gal4-VP16 FLuc, S2 tox, ATXN2 expr inh)
c1coc(CNc2nc(NCc3ccco3)c3ccccc3n2)c1	TGFb SMAD3 inh 0.71µM (no result: RORg inh, Gal4-VP16 FLuc, S2 tox, ATXN2 expr inh)
CC(C)(C)c1cc(C(=O)NNc2cc(C(F)(F)F)ccc2Cl)n(Cc2ccccc2)n1	TGFb SMAD3 inh 11µM, RORg inh inconclusive, Gal4-VP16 FLuc 8.9µM, HepG2 tox 10µM, ATXN2 expr inh inconclusive
CCCCN1CCc2nc(N3CCN(c4ncccn4)CC3)ncc2C1	none (no result: TGFb SMAD3 inh, RORg inh, Gal4-VP16 FLuc, S2 tox, ATXN2 expr inh)
C[C@]12CCC(=O)C=C1[C@@H]1C[C@H]1[C@H]1[C@@H]3[C@@H]4C[C@H]4[C@@]4(CCC(=O)O4)[C@@]3(C)CC[C@@H]12	none (no result: TGFb SMAD3 inh, S2 tox, HepG2 tox, ATXN2 expr inh)
CC(=O)OC[C@@H]1O[C@@H](O/N=C2/C[C@@H](O)[C@@H](O)[C@@H]3[C@H]4C(=O)N(c5ccc(F)cc5F)C(=O)[C@@H]4CC[C@@H]23)[C@H](OC(C)=O)[C@H](OC(C)=O)[C@@H]1OC(C)=O	none (no result: TGFb SMAD3 inh, S2 tox, HepG2 tox, ATXN2 expr inh)
Cc1ccc(NC(=S)Nc2cccc3ccccc23)cc1F	RORg inh 11µM, Gal4-VP16 FLuc 7.9µM
CCOc1ccc(C2CC=C(C(C)=O)CN2S(=O)(=O)c2ccc(C)cc2)cc1 (configuration not stated)	TGFb SMAD3 inh inconclusive (no result: RORg inh, Gal4-VP16 FLuc)
Cc1ccccc1OCCn1cc(C(=S)N2CCN(C)CC2)c2ccccc21	TGFb SMAD3 inh inconclusive, RORg inh 13µM
